Assay results reported in the supplement of paper PMC12669032.

Experiments:
Assay in all cases: growth AUC relative to DMSO control (median of replicates) (fraction); higher = more growth (less inhibition), active = hit call of the paper
Conditions in all cases: 20 µM; 24 h;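 active = AUC reduced over 20% with Padj below 0.05 in at least 2 of 3 replicates; inactive = otherwise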
Akkermansia muciniphila = test system: Akkermansia muciniphila
In short: (§1)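 In round-bottom 96-well plates sealed with pierced gas-permeable seals, gut bacterial monocultures in mGAM were grown anaerobically at 37 °C from OD600 0.05 with 20 µM compound (1% DMSO). OD600 readings were taken hourly for 24 h, and the minimum OD was set to 0. Area under the growth curve was then normalised to the plate median of solvent-only wells, or to row and column medians on the industrial chemical plate. The value given is the median of three biological replicates grown on separate days.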

Bacteroides caccae = test system: Bacteroides caccae
In short: as §1

Bacteroides clarus = test system: Bacteroides clarus
In short: as §1

Bacteroides dorei = test system: Bacteroides dorei
In short: as §1

Bacteroides stercoris = test system: Bacteroides stercoris
In short: as §1

[1] = test system: Bacteroides thetaiotaomicron
In short: as §1

Bacteroides uniformis = test system: Bacteroides uniformis
In short: as §1

[2] = test system: Bifidobacterium longum subsp. longum
In short: as §1

Clostridium difficile = test system: Clostridium difficile
In short: as §1

Collinsella aerofaciens = test system: Collinsella aerofaciens
In short: as §1

Measured: growth AUC

CNC(=O)O/N=C/C(C)(C)S(C)(=O)=O
inactive: Akkermansia muciniphila 0.927 | Bacteroides caccae 0.994 | Bacteroides clarus 0.962 | Bacteroides dorei 1.02 | Bacteroides stercoris 0.973 | [1] 1 | Bacteroides uniformis 1.01 | [2] 1.05 | Clostridium difficile 0.966 | Collinsella aerofaciens 1.01

OCC1C(CO)C2(Cl)C(Cl)=C(Cl)C1(Cl)C2(Cl)Cl (stereo not given)
inactive: Akkermansia muciniphila 0.817 | Bacteroides clarus 0.818 | Bacteroides dorei 0.859 | Bacteroides stercoris 0.259 | [2] 1.04 | Clostridium difficile 0.901 | Collinsella aerofaciens 0.947
active: Bacteroides caccae 0.721 | [1] 0.799 | Bacteroides uniformis 0.275

CNC(=O)N(C)c1nc2ccccc2s1
inactive: Akkermansia muciniphila 0.902 | Bacteroides caccae 1.02 | Bacteroides clarus 0.991 | Bacteroides dorei 1 | Bacteroides stercoris 0.998 | [1] 0.999 | Bacteroides uniformis 0.991 | [2] 0.936 | Clostridium difficile 0.978 | Collinsella aerofaciens 0.995

CCC(C)c1ccccc1OC(=O)NC (stereo not given)
inactive: Akkermansia muciniphila 0.869 | Bacteroides caccae 1.03 | Bacteroides clarus 0.975 | Bacteroides dorei 1.01 | Bacteroides stercoris 0.961 | [1] 0.981 | Bacteroides uniformis 0.978 | [2] 0.976 | Clostridium difficile 1 | Collinsella aerofaciens 0.986

ClC1=C(Cl)C2(Cl)[C@H]3[C@H]4O[C@H]4[C@H](Cl)[C@H]3C1(Cl)C2(Cl)Cl (single isomer, unassigned; isomer a)
inactive: Akkermansia muciniphila 1.05 | Bacteroides caccae 0.99 | Bacteroides clarus 0.989 | Bacteroides dorei 1 | Bacteroides stercoris 0.778 | [1] 1.02 | Bacteroides uniformis 0.991 | [2] 1.07 | Clostridium difficile 0.998 | Collinsella aerofaciens 0.949

Oc1ccccc1Cl
inactive: Akkermansia muciniphila 0.985 | Bacteroides caccae 1.01 | Bacteroides clarus 0.993 | Bacteroides dorei 1.01 | Bacteroides stercoris 1.05 | [1] 0.983 | Bacteroides uniformis 0.988 | [2] 0.99 | Clostridium difficile 0.995 | Collinsella aerofaciens 1

O=P(OCCCl)(OCCCl)OCCCl
inactive: Bacteroides caccae 0.985 | Bacteroides clarus 0.986 | Bacteroides dorei 0.995 | [1] 0.972 | Bacteroides uniformis 0.874 | [2] 0.895 | Clostridium difficile 0.963 | Collinsella aerofaciens 0.977
active: Akkermansia muciniphila 0.628 | Bacteroides stercoris 0.651

CCc1ccc(C(=O)NN(C(=O)c2cc(C)cc(C)c2)C(C)(C)C)cc1
inactive: Akkermansia muciniphila 0.924 | Bacteroides caccae 1.03 | Bacteroides clarus 0.993 | Bacteroides dorei 0.987 | Bacteroides stercoris 0.875 | [1] 0.976 | Bacteroides uniformis 0.955 | [2] 0.911 | Clostridium difficile 0.965 | Collinsella aerofaciens 1

CCOP(=S)(OCC)Oc1nc(Cl)n(C(C)C)n1
inactive: Akkermansia muciniphila 1.04 | Bacteroides caccae 0.932 | Bacteroides clarus 1.02 | Bacteroides dorei 1.01 | Bacteroides stercoris 1.14 | [1] 1.01 | Bacteroides uniformis 0.972 | [2] 0.964 | Clostridium difficile 0.982 | Collinsella aerofaciens 1.02

O=C1C2CC=CCC2C(=O)N1SC(Cl)(Cl)Cl (stereo not given)
inactive: Akkermansia muciniphila 0.981 | Bacteroides caccae 1.03 | Bacteroides clarus 1.01 | Bacteroides dorei 1.03 | Bacteroides stercoris 1.08 | [1] 1.01 | Bacteroides uniformis 1.02 | [2] 0.981 | Clostridium difficile 1.04 | Collinsella aerofaciens 1.02

COC(=O)N(C(=O)N1CO[C@@]2(C(=O)OC)Cc3cc(Cl)ccc3C2=N1)c1ccc(OC(F)(F)F)cc1
inactive: Akkermansia muciniphila 0.961 | Bacteroides caccae 0.952 | Bacteroides clarus 0.965 | Bacteroides dorei 0.982 | Bacteroides stercoris 0.965 | [1] 0.873 | Bacteroides uniformis 0.98 | [2] 0.83 | Clostridium difficile 0.916 | Collinsella aerofaciens 0.884

CCOP(=O)(OCC)O/C(=C/Br)c1ccc(Cl)cc1Cl
inactive: Akkermansia muciniphila 1.06 | Bacteroides caccae 0.94 | Bacteroides clarus 0.952 | Bacteroides dorei 0.948 | Bacteroides stercoris 0.879 | [1] 0.89 | Bacteroides uniformis 0.821 | [2] 0.991 | Clostridium difficile 0.978 | Collinsella aerofaciens 1.06

CC(C)c1ccc(NC(=O)N(C)C)cc1
inactive: Akkermansia muciniphila 1.04 | Bacteroides caccae 0.978 | Bacteroides clarus 0.987 | Bacteroides dorei 1.02 | Bacteroides stercoris 0.937 | [1] 1.02 | Bacteroides uniformis 1.02 | [2] 1.18 | Clostridium difficile 0.995 | Collinsella aerofaciens 0.947

O=S(=O)(c1ccc(Cl)cc1)c1cc(Cl)c(Cl)cc1Cl
inactive: Akkermansia muciniphila 1.07 | Bacteroides caccae 0.921 | Bacteroides clarus 0.935 | Bacteroides dorei 0.91 | Bacteroides stercoris 0.931 | [1] 0.952 | Bacteroides uniformis 0.903 | [2] 1.04 | Clostridium difficile 0.963 | Collinsella aerofaciens 0.945

BrCCBr
inactive: Akkermansia muciniphila 1.11 | Bacteroides caccae 0.998 | Bacteroides clarus 1.01 | Bacteroides dorei 1.02 | Bacteroides stercoris 1.17 | [1] 0.987 | Bacteroides uniformis 1 | [2] 1.03 | Clostridium difficile 0.997 | Collinsella aerofaciens 0.995

CC[C@H]1CCCC(O[C@H]2CC[C@H](N(C)C)[C@@H](C)O2)[C@@H](C)C(=O)C2=C[C@@H]3[C@@H](C=C(C)[C@@H]4C[C@@H](O[C@@H]5O[C@@H](C)[C@H](OC)[C@@H](OC)[C@H]5OC)C[C@@H]34)[C@@H]2CC(=O)O1.CC[C@H]1CCCC(O[C@H]2CC[C@H](N(C)C)[C@@H](C)O2)[C@@H](C)C(=O)C2=C[C@@H]3[C@@H](C=C[C@@H]4C[C@@H](O[C@@H]5O[C@@H](C)[C@H](OC)[C@@H](OC)[C@H]5OC)C[C@@H]34)[C@@H]2CC(=O)O1 (stereo not given in full)
inactive: Akkermansia muciniphila 0.986 | Bacteroides caccae 1.01 | Bacteroides clarus 0.979 | Bacteroides dorei 1.04 | Bacteroides stercoris 0.888 | [1] 1 | Bacteroides uniformis 0.987 | [2] 0.889 | Clostridium difficile 1.03 | Collinsella aerofaciens 0.958

N#Cc1c[nH]cc1-c1cccc2c1OC(F)(F)O2
inactive: Akkermansia muciniphila 0.837 | Bacteroides caccae 0.959 | Bacteroides clarus 0.918 | Bacteroides dorei 0.953 | Bacteroides stercoris 0.85 | [1] 0.953 | Bacteroides uniformis 0.999 | [2] 0.91 | Clostridium difficile 0.978 | Collinsella aerofaciens 0.992

N#CN=C1SCCN1Cc1ccc(Cl)nc1
inactive: Akkermansia muciniphila 0.871 | Bacteroides caccae 1 | Bacteroides clarus 1 | Bacteroides dorei 0.967 | Bacteroides stercoris 1.22 | [1] 0.999 | Bacteroides uniformis 0.991 | [2] 1.04 | Clostridium difficile 1.02 | Collinsella aerofaciens 0.98

CCC(C)(C)c1ccc(O)cc1
inactive: Akkermansia muciniphila 0.91 | Bacteroides caccae 1.01 | Bacteroides clarus 0.981 | Bacteroides dorei 1.03 | Bacteroides stercoris 0.859 | [1] 1 | Bacteroides uniformis 1 | [2] 1.08 | Clostridium difficile 1.06 | Collinsella aerofaciens 1.01

O=C1OCC2C1C1(Cl)C(Cl)=C(Cl)C2(Cl)C1(Cl)Cl (stereo not given)
inactive: Akkermansia muciniphila 1.09 | Bacteroides caccae 0.965 | Bacteroides clarus 0.991 | Bacteroides dorei 0.987 | Bacteroides stercoris 0.871 | [1] 1.04 | Bacteroides uniformis 1.01 | [2] 1.06 | Clostridium difficile 0.987 | Collinsella aerofaciens 0.926

Cc1c(F)c(F)c(COC(=O)[C@@H]2[C@H](/C=C(\Cl)C(F)(F)F)C2(C)C)c(F)c1F (mixture of isomers)
inactive: Akkermansia muciniphila 0.937 | Bacteroides caccae 0.943 | Bacteroides clarus 0.993 | Bacteroides dorei 0.935 | Bacteroides stercoris 0.981 | [1] 0.989 | Bacteroides uniformis 1.01 | [2] 0.997 | Clostridium difficile 1 | Collinsella aerofaciens 0.976

Nc1ccncc1
inactive: Akkermansia muciniphila 0.943 | Bacteroides caccae 0.997 | Bacteroides clarus 0.997 | Bacteroides dorei 1.04 | Bacteroides stercoris 1.02 | [1] 0.981 | Bacteroides uniformis 0.987 | [2] 0.911 | Clostridium difficile 1 | Collinsella aerofaciens 1

CCNc1nc(NCC)nc(SC)n1
inactive: Akkermansia muciniphila 1.14 | Bacteroides caccae 0.946 | Bacteroides clarus 1.02 | Bacteroides dorei 0.994 | Bacteroides stercoris 1.26 | [1] 0.955 | Bacteroides uniformis 1 | [2] 1.08 | Clostridium difficile 0.981 | Collinsella aerofaciens 0.996

C#CCN1C(=O)COc2cc(F)c(N3C(=O)C4=C(CCCC4)C3=O)cc21
inactive: Akkermansia muciniphila 1.23 | Bacteroides caccae 1.01 | Bacteroides clarus 0.994 | Bacteroides dorei 0.931 | Bacteroides stercoris 1 | [1] 1 | Bacteroides uniformis 0.959 | [2] 1.02 | Clostridium difficile 0.929 | Collinsella aerofaciens 0.944

C=C(C)[C@H]1Cc2c(ccc3c2O[C@@H]2COc4cc(OC)c(OC)cc4[C@@H]2C3=O)O1
inactive: Akkermansia muciniphila 1.07 | Bacteroides caccae 0.985 | Bacteroides clarus 0.897 | Bacteroides dorei 0.947 | Bacteroides stercoris 0.735 | [1] 0.965 | Bacteroides uniformis 0.813 | [2] 1 | Clostridium difficile 1.03 | Collinsella aerofaciens 0.987

O=[N+]([O-])c1ccc(Oc2ccc(Cl)cc2Cl)cc1
inactive: Akkermansia muciniphila 1.09 | Bacteroides caccae 0.959 | Bacteroides clarus 0.971 | Bacteroides dorei 0.973 | Bacteroides stercoris 1.09 | [1] 0.99 | Bacteroides uniformis 0.931 | [2] 0.972 | Clostridium difficile 0.97 | Collinsella aerofaciens 0.998

CC1(C)C(/C=C(\Cl)C(F)(F)F)C1C(=O)OC(C#N)c1cccc(Oc2ccccc2)c1 (stereo not given)
inactive: Akkermansia muciniphila 0.989 | Bacteroides caccae 0.951 | Bacteroides clarus 1.02 | Bacteroides dorei 1.01 | Bacteroides stercoris 1.19 | [1] 0.995 | Bacteroides uniformis 0.993 | [2] 1.12 | Clostridium difficile 1.04 | Collinsella aerofaciens 0.969

COC(=O)N(OC)c1ccccc1COc1ccn(-c2ccc(Cl)cc2)n1
inactive: Akkermansia muciniphila 0.936 | Bacteroides caccae 0.803 | Bacteroides clarus 0.91 | Bacteroides dorei 0.972 | Bacteroides stercoris 1.09 | [1] 0.91 | Bacteroides uniformis 0.861 | [2] 1.03 | Clostridium difficile 0.989 | Collinsella aerofaciens 1
